AID inhibitor – inhibitors of human activation induced cytidine deaminase; 91,000 tested, 0.32% active; Q9GZX7; Potency, µM (doses to about 115 µM), actives largely listed as inhibitors; AID deamination FRET fluorescence, UDG-coupled, 4 h; also: nearly all actives have a fitted effect of over 25% in size
Target sequence (Q9GZX7 whole entry, looked up): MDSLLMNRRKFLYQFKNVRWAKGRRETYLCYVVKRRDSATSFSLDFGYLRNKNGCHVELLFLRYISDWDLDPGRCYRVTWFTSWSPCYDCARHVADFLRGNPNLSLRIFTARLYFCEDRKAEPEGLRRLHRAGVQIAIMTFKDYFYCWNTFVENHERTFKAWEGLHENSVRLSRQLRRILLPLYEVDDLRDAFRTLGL
UDG counter – blocks uracil-DNA glycosylase in AID counter-screen | FRET deamination/UDG coupled assay, UDG read, 4 h | AID 1347430 | Potency, µM (titrated, usually from 115 µM), without a hit: at the highest dose activity change, negative = inhibition, most hits filed as inhibitors | 91,000 tested, 0.14% active; also: nearly all actives have a fitted effect of over 65% in size
The depositor's hits bear a star; i = inactive; ? = inconclusive. Shown are actives, neighbours in structure and some others; about 0.4% of the full set was active somewhere. Calls follow the shape of the dose curve; as a rule, active = well fitted curve in the direction sought with a large enough effect; inconclusive = small, poorly fitted or top-dose-only effect, or another doubt; inactive = no such curve, though single readings can be large; an effect the other way counts as inactive or inconclusive. % is scaled to controls: 0 for no effect and ±100 for the full control effect; potency is read from the fitted curve at half-maximal effect.

SMILES	AID inhibitor	UDG counter
CCC1CCC(NC2CCC(CC)CC2)CC1 (stereo unspecified)	i	-13%
CN1CC[C@@]2(C)c3cc(O)ccc3N(C)C12 (stereo partly specified)	11µM*	-4%
CCc1ccc2[nH]c(C)c(CCN)c2c1	i	6%
CCC(CC)NC1CC1	i	-7%
CCOc1ccccc1CN1CCN(c2ccccc2)CC1	i	-4%
O=[N+]([O-])/C=C\c1ccc2c(c1)OCO2	i	4%
Cc1ccc(-n2c(/C=C\c3ccc(F)cc3)nc3ccccc3c2=O)cc1Cl	?	89µM*
Cc1[nH]nc2c1C(c1ccc(-c3ccc(F)cc3)o1)SCC(=O)N2 (stereo unspecified)	i	-6%
CCCCC12CN3CC(C)(CN(C1)C3c1ccccn1)C2=O (stereo unspecified)	i	2%
COc1ccc(-n2c(/C=C\c3ccccc3F)nc3ccccc3c2=O)c(OC)c1	?	79µM*
COc1ccc(N2C(=O)NC(=O)C3(Cc4cc(C)ccc4N(C)C3)C2=O)cc1 (stereo unspecified)	i	0%
Cc1cccc(-n2c(/C=C/c3ccco3)nc3ccccc3c2=O)c1	i	?
Cc1ccccc1-n1c(/C=C/c2ccccc2F)nc2ccccc2c1=O	i	-11%
COc1ccc2c(c[n+](C)c3c4cc5c(cc4ccc23)OCO5)c1OC	40µM*	-18%
Cc1oc2cc(OCC(=O)N3CCN(C)CC3)ccc2c(=O)c1-c1ccccc1	i	25%
CCCCC/C=C\C/C=C\C/C=C\C/C=C\CCCC(=O)NCC(=O)O	79µM*	7%
O=c1oc2ccccc2c(O)c1C(c1cccc(O)c1)c1c(O)c2ccccc2oc1=O	50µM*	-3%
COc1ccc(OC)c(C(c2c(O)c3ccccc3oc2=O)c2c(C)n(C)n(-c3ccccc3)c2=O)c1 (stereo unspecified)	i	-3%

Screening data as filed in PubChem BioAssay.
